Results from PubChem BioAssay.
Inconclusive results are not listed. Calls of active or inactive are those of the source.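 The calls were made as follows, unless noted: active = normalized viability below 100% at a tested concentration; inactive = the rest.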

How the values were obtained:
[1] = growth inhibition of DIPG glioma cells, dose response, cell-based, SU-DIPG-XVII, MIPE5.0, CellTiter-Glo, qHTS (AID 1347060; cut-off not given, nearly all actives have AC50 up to about 26 µM;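 also: cells exposed to compound for 48 hours before viability readout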); settings: SU-DIPG-XVII viability, CellTiter-Glo ATP luminescence
[2] = growth inhibition of DIPG glioma cells, dose response, cell-based, JHH-DIPG-1, MIPE4.0, CellTiter-Glo, qHTS (AID 1347062; cut-off not given, nearly all actives have AC50 up to about 27 µM;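 also: cells exposed to compound for two days before readout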); settings: JHH-DIPG-1 viability, CellTiter-Glo ATP luminescence
[3] = growth inhibition of DIPG glioma cells, dose response, cell-based, SU-DIPG-IV, MIPE4.0, CellTiter-Glo, qHTS (AID 1347063; cut-off not given, nearly all actives have AC50 up to about 30 µM;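 also: compound exposure lasted 48 hours before the viability readout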); settings: SU-DIPG-IV viability, CellTiter-Glo ATP luminescence
[4] = growth inhibition of DIPG glioma cells, dose response, cell-based, SU-DIPG-XIII, MIPE5.0, CellTiter-Glo, qHTS (AID 1347064; cut-off not given, nearly all actives have AC50 up to about 23 µM;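 also: cells exposed to compound for 48 hours before the viability read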); settings: SU-DIPG-XIII viability, CellTiter-Glo ATP luminescence
[5] = viability loss in pontine glioma line – cell-based, SU-DIPG-XXV, MIPE5.0, CellTiter-Glo, qHTS, dose response (AID 1347065; cut-off not given, nearly all actives have AC50 up to about 26 µM;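 also: cells exposed to compound for 48 hours before ATP readout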); settings: CellTiter-Glo ATP luminescence
[6] = SU-DIPG-VI glioma cell viability, MIPE4.0 library, CellTiter-Glo luminescence, qHTS (AID 1347066; cut-off not given, nearly all actives have AC50 up to about 30 µM;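 also: cells exposed to compound for 48 hours before readout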); settings: CellTiter-Glo ATP luminescence
[7] = sensitizers of A549 cells to miR-34 induction, primary screen, imaging, A549 dox-inducible miR-34, nuclei and caspase counts (AID 1347080;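 active = compounds whose cell count with miR-34 switched on is under 0.7 times the count with it off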); settings: A549 miR-34 inducible, Hoechst nuclei count, 48 h
[8] = modifiers of HSF1 nuclear foci, imaging, Selleck Cancer Library (AID 1347162; in the data active = plate-normalised HSF1 focus index below about 0.46); settings: human cells, at 10 µM; SSMD: measured here: HSF1 foci SSMD mean; cell count: measured here: cell number; plate-normalised HSF1 focus index: stronger effect = lower value
[9] = survival rescue of mitochondrial mutant cells in low glucose, primary screen, MELAS cybrids, Rieske KO mouse fibroblasts, CellTiter-Glo (AID 1508586;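 active = mean z-score across replicates of 1.96 or higher in either the MELAS or the Rieske mutant cell line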;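 also: z relative to plate mean and SD of compound and empty wells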)
[10] = ovarian cancer cell viability with rucaparib, profiling panel, oncology-focused library, rucaparib conditional (AID 1508598); settings: patient-derived ovarian cancer cells, CellTiter-Glo viability, 144 h, stronger effect = lower value
[11] = JHH-DIPG-1 glioma cell viability, MIPE5.0 library, CellTiter-Glo luminescence, qHTS (AID 1347067; cut-off not given, nearly all actives have AC50 up to about 26 µM;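 also: cells exposed to compound for 48 hours before readout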); settings: JHH-DIPG-1 glioma viability, CellTiter-Glo ATP luminescence
[12] = SU-DIPG-XXV glioma cell viability, MIPE5.0 library, qHTS (AID 1347068; cut-off not given, nearly all actives have IC50 up to about 30 µM;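 also: cells exposed to compound for 48 hours before viability readout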)

CC(C)c1ccccc1Cc1cc(C(=O)Nc2ccc(S(=O)(=O)c3ccccc3C(C)(C)C)cc2)c(O)c(O)c1O
0.84: fold change ([7]; measured here: relative caspase fold change +Dox/-Dox)
2260: cell count ([7]; measured here: total cells without miR-34 induction)
2090: cell count ([7]; measured here: total cells with miR-34 induction, stronger effect = lower value)
-1.79: SSMD [8]
inactive: fold change ([7]; stronger effect = lower value, cell number ratio, induced over uninduced) 0.928 | plate-normalised HSF1 focus index [8] 0.912 | viability ([10]; at 0.000305 µM, OCI-C5x cells, with rucaparib 10 µM, 100% = cells with rucaparib alone) 105% | viability ([10]; at 0.000305 µM, OCI-C5x cells, without rucaparib) 115% | viability ([10]; at 0.000305 µM, OCI-P5x cells, with rucaparib 20 µM, 100% = cells with rucaparib alone) 124% | viability ([10]; at 0.000305 µM, OCI-P5x cells, without rucaparib) 124% | viability ([10]; at 0.00122 µM, OCI-C5x cells, with rucaparib 10 µM, 100% = cells with rucaparib alone) 103% | viability ([10]; at 0.00122 µM, OCI-C5x cells, without rucaparib) 119% | viability ([10]; at 0.00122 µM, OCI-P5x cells, with rucaparib 20 µM, 100% = cells with rucaparib alone) 117% | viability ([10]; at 0.00122 µM, OCI-P5x cells, without rucaparib) 116% | viability ([10]; at 0.00488 µM, OCI-C5x cells, with rucaparib 10 µM, 100% = cells with rucaparib alone) 113% | viability ([10]; at 0.00488 µM, OCI-C5x cells, without rucaparib) 116% | viability ([10]; at 0.00488 µM, OCI-P5x cells, with rucaparib 20 µM, 100% = cells with rucaparib alone) 117% | viability ([10]; at 0.00488 µM, OCI-P5x cells, without rucaparib) 121% | viability ([10]; at 0.0195 µM, OCI-C5x cells, with rucaparib 10 µM, 100% = cells with rucaparib alone) 110% | viability ([10]; at 0.0195 µM, OCI-C5x cells, without rucaparib) 109% | viability ([10]; at 0.0195 µM, OCI-P5x cells, with rucaparib 20 µM, 100% = cells with rucaparib alone) 118% | viability ([10]; at 0.0195 µM, OCI-P5x cells, without rucaparib) 114% | viability ([10]; at 0.0781 µM, OCI-C5x cells, with rucaparib 10 µM, 100% = cells with rucaparib alone) 110% | viability ([10]; at 0.0781 µM, OCI-C5x cells, without rucaparib) 111% | viability ([10]; at 0.0781 µM, OCI-P5x cells, with rucaparib 20 µM, 100% = cells with rucaparib alone) 119% | viability ([10]; at 0.0781 µM, OCI-P5x cells, without rucaparib) 114% | viability ([10]; at 0.313 µM, OCI-C5x cells, with rucaparib 10 µM, 100% = cells with rucaparib alone) 101% | viability ([10]; at 0.313 µM, OCI-C5x cells, without rucaparib) 112% | viability ([10]; at 0.313 µM, OCI-P5x cells, with rucaparib 20 µM, 100% = cells with rucaparib alone) 112% | viability ([10]; at 0.313 µM, OCI-P5x cells, without rucaparib) 110% | viability ([10]; at 1.25 µM, OCI-C5x cells, with rucaparib 10 µM, 100% = cells with rucaparib alone) 106% | viability ([10]; at 1.25 µM, OCI-C5x cells, without rucaparib) 118%
7240: cell count [8]
-0.101: z-score ([9]; Rieske KO mouse fibroblast survival, CellTiter-Glo 72 h)
active: AC50 [1] 23500 nM | AC50 [2] 23500 nM | AC50 [3] 23500 nM | AC50 [4] 20900 nM | AC50 [5] 23500 nM | AC50 [6] 9350 nM | z-score ([9]; MELAS cybrid survival, CellTiter-Glo 48 h, stronger effect = higher value) 2.95 | viability ([10]; at 1.25 µM, OCI-P5x cells, with rucaparib 20 µM, 100% = cells with rucaparib alone) 98.8% | viability ([10]; at 1.25 µM, OCI-P5x cells, without rucaparib) 97.4% | viability ([10]; at 5 µM, OCI-C5x cells, with rucaparib 10 µM, 100% = cells with rucaparib alone) 21.8% | viability ([10]; at 5 µM, OCI-C5x cells, without rucaparib) 90.4% | viability ([10]; at 5 µM, OCI-P5x cells, with rucaparib 20 µM, 100% = cells with rucaparib alone) 10.9% | viability ([10]; at 5 µM, OCI-P5x cells, without rucaparib) 21.5%

CC(C)c1nn(-c2c(Cl)cccc2Cl)c2nc(Cc3ccc(OCCO)cc3)[nH]c(=O)c12
active: AC50 [1] 41.7 nM | AC50 [2] 118 nM | AC50 [3] 83.3 nM | AC50 [4] 46.8 nM | AC50 [5] 41.7 nM | AC50 [11] 46.8 nM | IC50 [12] 83.3 nM
